Records with an inconclusive call do not appear. Values without a mark were called inactive. Calls of active or inactive are those of the source. Calls follow the shape of the dose curve; as a rule, active = well fitted curve in the direction sought with a large enough effect in the repeat runs; inconclusive = weak or mixed curves; inactive = no such curve, though single readings can be large; an effect the other way counts as inactive or inconclusive.
Biological target: Voltage-gated inwardly rectifying potassium channel KCNH2 (Homo sapiens) (UniProt Q12809)
Sequence (Q12809 whole entry, looked up): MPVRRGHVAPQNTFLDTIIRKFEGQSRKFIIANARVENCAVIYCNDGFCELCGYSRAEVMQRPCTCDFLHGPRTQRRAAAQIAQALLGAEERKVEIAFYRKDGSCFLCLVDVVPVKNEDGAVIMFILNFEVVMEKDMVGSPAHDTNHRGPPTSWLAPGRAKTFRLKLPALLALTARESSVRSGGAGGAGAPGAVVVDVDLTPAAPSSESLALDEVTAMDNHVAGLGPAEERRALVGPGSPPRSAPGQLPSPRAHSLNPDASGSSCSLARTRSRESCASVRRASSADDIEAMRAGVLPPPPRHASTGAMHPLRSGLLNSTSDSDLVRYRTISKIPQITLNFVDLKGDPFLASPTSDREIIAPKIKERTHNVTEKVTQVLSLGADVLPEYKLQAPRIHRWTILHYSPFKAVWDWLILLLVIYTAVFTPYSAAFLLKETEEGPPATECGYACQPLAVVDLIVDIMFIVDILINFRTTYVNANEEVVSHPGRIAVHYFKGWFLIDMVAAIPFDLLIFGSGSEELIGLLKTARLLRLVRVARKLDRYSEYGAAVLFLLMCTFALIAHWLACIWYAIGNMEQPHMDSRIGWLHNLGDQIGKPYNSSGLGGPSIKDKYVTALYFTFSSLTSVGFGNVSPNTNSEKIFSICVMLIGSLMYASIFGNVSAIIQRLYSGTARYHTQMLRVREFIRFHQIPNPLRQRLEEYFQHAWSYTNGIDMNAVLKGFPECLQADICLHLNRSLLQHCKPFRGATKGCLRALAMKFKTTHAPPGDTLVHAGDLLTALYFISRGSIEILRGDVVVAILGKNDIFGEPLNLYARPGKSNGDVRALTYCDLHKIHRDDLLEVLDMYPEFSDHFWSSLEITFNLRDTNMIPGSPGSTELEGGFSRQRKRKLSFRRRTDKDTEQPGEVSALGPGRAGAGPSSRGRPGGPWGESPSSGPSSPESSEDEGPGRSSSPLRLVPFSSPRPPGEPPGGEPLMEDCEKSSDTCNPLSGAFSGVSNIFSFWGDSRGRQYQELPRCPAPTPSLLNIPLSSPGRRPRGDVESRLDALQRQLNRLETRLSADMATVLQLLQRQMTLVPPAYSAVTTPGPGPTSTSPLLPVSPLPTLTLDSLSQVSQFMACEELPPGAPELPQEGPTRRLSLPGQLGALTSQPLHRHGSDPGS
Assay: Human Ether-a-go-go-Related Gene (hERG) channel small molecule antagonists: fluorescence cell-based qHTS assay (AID 1671200)
Details: hERG-U2OS cells, FluxOR thallium flux fluorescence; series mostly up to 76.8 µM; activity change, negative = inhibition: at the top concentration
Method in brief: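 Thallium flux as potassium surrogate: FluxOR II dye loaded 1 h at room temperature into hERG-expressing U2OS cells, then stimulus buffer added after 10 min. Kinetic 480 nm excitation/540 nm emission read, 2 min.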
% is scaled to controls: 0 for no effect and ±100 for the full control effect; potency is read from the fitted curve at half-maximal effect.
Also: nearly all actives have a fitted effect of over 50% in size.

SMILES	activity change, negative = inhibition	Potency
C[C@]12CCC(=O)C=C1CC[C@@H]1[C@@H]2CC[C@@]2(C)[C@H]1CC[C@]2(O)C(=O)CO	-0.651% [at 35.3 µM]	–
O=CCCc1ccccc1	-1.76%	–
CN1CCN(c2c(F)cc3c(=O)c(C(=O)O)cn4c3c2SCC4)CC1	0.972% [at 35.3 µM]	–
CC1=C2[C@H](/C=C(\C)C(=O)O)CC[C@@H](C)[C@H]2CC1	5.11%	–
C=CCCCCCCCCO	-1.3%	–
NCCC(O)(P(=O)(O)O)P(=O)(O)O	-9.9% [at 35.3 µM]	–
C/C(=N\O)[C@@H](C)NCC(C)(C)CN[C@H](C)/C(C)=N/O	2.6% [at 35.3 µM]	–
CC(C)OC(C)C	2.49%	–
C1CSCCS1	2.18%	–
CCc1cc(Cl)c(OC)c(C(=O)NC[C@@H]2CCCN2CC)c1O	–	6.74 µM (active)
CC1(C)O[C@@H]2C[C@H]3[C@@H]4CCC5=CC(=O)CC[C@]5(C)[C@@]4(F)[C@@H](O)C[C@]3(C)[C@]2(C(=O)CCl)O1	1.3% [at 35.3 µM]	–
CCOC(=O)C1CC(=O)C(=C(O)C2CC2)C(=O)C1 (configuration not stated)	-1.58%	–
O=S(=O)(O)C(F)(F)F	0.744%	–
CCCCCCCCCCCCCCCCOP(=O)([O-])OCC[N+](C)(C)C	-7.32% [at 35.3 µM]	–
CC1(C)S[C@@H]2[C@H](NC(=O)C(C(=O)O)c3ccccc3)C(=O)N2[C@H]1C(=O)O (some centres not stated)	-1.47% [at 35.3 µM]	–
O=C(O)c1cccc(Cl)c1Cl	7.16%	–
CCCCc1ccc2nc(NC(=O)OC)[nH]c2c1	0.392% [at 35.3 µM]	–

SMILES	activity change, negative = inhibition	Potency
CCCCCCn1c(=O)c2c(ncn2C)n(C)c1=O	0.687% [at 35.3 µM]	–
O=C(CC(=O)C(F)(F)F)c1ccccc1	12.5%	–
CCCCCCCOC(=O)CCC	0.686%	–
Clc1cccc(-c2cc(Cl)cc(Cl)c2)c1	-24.6%	–
CC(C)S	-2.4%	–
C[C@]12C(=O)OC(=O)[C@H]1[C@H]1C=C[C@@H]2C1	0.83%	–
O=C(CCCl)NCc1ccccc1	-2.95% [at 35.3 µM]	–
C=Cc1ccccc1	4.91%	–
CCOC(=O)COc1ccc2c(c1)CC(NCC(O)c1cccc(Cl)c1)CC2 (configuration not stated)	–	1.39 µM (active)
CC1=C(CC(=O)O)c2cc(F)ccc2/C1=C\c1ccc(S(C)(=O)=O)cc1	2.35% [at 35.3 µM]	–
Cc1cc(S(=O)(=O)O)c(N)cc1Cl	4.33%	–
Cc1ccc(C)c(N)c1	-3.45%	–
O=C(O)[C@@H]1CSCN1	-1.65% [at 35.3 µM]	–
C[C@@H]1CN(c2c(F)c(N)c3c(=O)c(C(=O)O)cn(C4CC4)c3c2F)C[C@H](C)N1	-2.21% [at 15.8 µM]	–
Oc1ccccc1C=NCc1ccccc1	-16.5% [at 35.3 µM]	–
NCCCN1CCN(CCCN)CC1	5.09%	–
O=Cc1ccc(O)c(O)c1O	-0.263% [at 35.3 µM]	–

Biological target: Cytochrome P450 3A4 (Homo sapiens) (UniProt P08684)
Sequence (P08684 whole entry, looked up): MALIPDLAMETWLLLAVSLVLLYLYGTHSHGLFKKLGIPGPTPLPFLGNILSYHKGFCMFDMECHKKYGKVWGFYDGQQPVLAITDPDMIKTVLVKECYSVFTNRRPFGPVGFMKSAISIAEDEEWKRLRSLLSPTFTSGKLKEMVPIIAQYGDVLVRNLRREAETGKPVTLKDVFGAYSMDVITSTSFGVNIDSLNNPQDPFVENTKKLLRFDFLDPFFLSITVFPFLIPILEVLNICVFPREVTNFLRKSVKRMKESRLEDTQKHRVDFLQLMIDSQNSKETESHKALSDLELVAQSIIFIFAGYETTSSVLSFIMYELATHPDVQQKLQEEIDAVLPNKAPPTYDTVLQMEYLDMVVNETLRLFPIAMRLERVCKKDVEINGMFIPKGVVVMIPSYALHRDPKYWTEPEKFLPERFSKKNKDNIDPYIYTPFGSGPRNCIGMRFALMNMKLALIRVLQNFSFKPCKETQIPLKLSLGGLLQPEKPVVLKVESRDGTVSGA
Assay: Cytochrome P450 Family 3 Subfamily A Member 4 (CYP3A4) small molecule antagonists: luciferase reporter qHTS assay (AID 1671201)
Details: P450-Glo CYP3A4 enzyme, luciferin luminescence, 1 h; series mostly up to 115 µM; activity change, negative = inhibition: at the top concentration
Method in brief: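 Recombinant human CYP3A4 converts a proluciferin substrate to luciferin over 1 h at room temperature after NADPH regeneration solution is added (compound preincubated 10 min); detection reagent stops reaction, luminescence read 20 min later as relative units.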

SMILES	activity change, negative = inhibition	Potency
CC1=C2[C@H](/C=C(\C)C(=O)O)CC[C@@H](C)[C@H]2CC1	-2.07%	–
CC(C)OC(C)C	-0.491%	–
C1CSCCS1	12.2%	–
CC1(C)S[C@@H]2[C@H](NC(=O)C(C(=O)O)c3ccccc3)C(=O)N2[C@H]1C(=O)O (some centres not stated)	11.3% [at 52.9 µM]	–
CC(C)C1=CC2=CC[C@@H]3[C@](C)(CCC[C@@]3(C)C(=O)O)[C@H]2CC1	–	35.6 µM (active)
O=C(O)c1cccc(Cl)c1Cl	2.53%	–
COC(=O)C(C)O (configuration not stated)	-4.25%	–
CCCCc1ccc2nc(NC(=O)OC)[nH]c2c1	14% [at 52.9 µM]	–
O=C(CC(=O)C(F)(F)F)c1ccccc1	10.9%	–
CCCCCCCOC(=O)CCC	4.46%	–
Clc1cccc(-c2cc(Cl)cc(Cl)c2)c1	36.1%	–
CC(C)S	0.469%	–
O=C(CCCl)NCc1ccccc1	0.365% [at 52.9 µM]	–
Cc1cc(S(=O)(=O)O)c(N)cc1Cl	8.5%	–
Cc1ccc(C)c(N)c1	–	3.56 µM (active)
O=C(O)[C@@H]1CSCN1	3.85% [at 52.9 µM]	–
C[C@@H]1CN(c2c(F)c(N)c3c(=O)c(C(=O)O)cn(C4CC4)c3c2F)C[C@H](C)N1	-3.59% [at 23.6 µM]	–
NCCCN1CCN(CCCN)CC1	15.2%	–

Source: PubChem BioAssay (Tox21)
